In all, about 400,000 compounds went through this assay and about 3,700 (0.93%) were called active. Not shown: some 3% with an inconclusive outcome. The list comes from a sample in which actives are over-represented; it also holds similar structures and randomly drawn compounds. A number with no mark means an inactive call. The call rests on the fitted dose curve; in most records, active means well fitted inhibition curve with a large enough effect; inconclusive means small, poorly fitted or top-dose-only effect, or another doubt; inactive means no such curve, though single readings can be large or run the other way.
On the % scale 0 is the no-effect control and ±100 the full control effect; potency means the concentration at half of the fitted maximal effect.

Vitamin D3 receptor (Homo sapiens), sequence (P11473 whole entry, looked up): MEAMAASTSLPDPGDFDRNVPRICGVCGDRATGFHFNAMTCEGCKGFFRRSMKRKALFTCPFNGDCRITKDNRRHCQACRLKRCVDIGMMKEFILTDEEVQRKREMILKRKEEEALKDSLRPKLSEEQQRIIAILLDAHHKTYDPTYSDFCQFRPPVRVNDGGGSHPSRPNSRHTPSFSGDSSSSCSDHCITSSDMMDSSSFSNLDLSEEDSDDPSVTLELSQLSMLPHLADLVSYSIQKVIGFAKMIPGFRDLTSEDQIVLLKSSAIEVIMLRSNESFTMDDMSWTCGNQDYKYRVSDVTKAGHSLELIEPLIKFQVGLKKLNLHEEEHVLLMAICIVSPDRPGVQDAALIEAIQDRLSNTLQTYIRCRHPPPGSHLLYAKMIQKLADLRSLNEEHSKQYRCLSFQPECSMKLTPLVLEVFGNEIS

For the assay, the target named is Vitamin D3 receptor (Homo sapiens) (UniProt P11473). Kind of assay: Inhibitors of the vitamin D receptor (VDR): qHTS. The settings on record: VDR-SRC2-3 peptide fluorescence polarization, 2 h; max response, negative = inhibition: hits give low values. The gist of the method:
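FP read-out; VDR + SRC2-3 coactivator peptide; 23 nl compound by pintool; 2 h RT incubation; reagents held at 4 deg C, protected from light.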
(In general: qHTS replaces the single test concentration by a dilution series.)
Take `COc1ccnc2c1c(=O)n(Cc1cccc(F)c1)c(=O)n2C`: the max response, negative = inhibition was 0.374%. Turning to `Cc1ccc(CSCC2Nc3ccc(C(=O)N4CCN(c5ccc(F)cc5)CC4)cc3NC2=O)cc1` (configuration not stated), the Potency is 79.4 µM (active).

On to `COc1ccccc1CNC(=O)c1ccc(NC(=O)N2CC(C)Sc3ccccc32)cc1` (configuration not stated), for which the max response, negative = inhibition is -3.93%. Consider `COCCNC(=O)CSc1nc(-c2ccccc2)[nH]c1-c1ccc(C)cc1`, for which the max response, negative = inhibition is -12.4%. Same read-out and setting: for `CCN(CC)C(=O)CSc1nnc(CNc2ccc(F)cc2)n1Cc1ccco1` the value was 6.05%; for `O=C(OCc1cc(Cl)ccc1OC(F)F)c1cccnc1`, 3.25%; for `CCCN1CCN(CCCNC(=O)c2cnn(-c3ccc(C)cc3)c2-n2cccc2)CC1`, 13.2%.

For `COc1ccccc1CNc1nccn(-c2ccc(F)cc2)c1=O`, the max response, negative = inhibition was 6.76%. For the compound `CCOC(=O)c1ccc(NC(=O)c2nc(SCc3ccc(F)cc3)ncc2Cl)cc1`, the max response, negative = inhibition is -10.3%.

For `COc1ccc(CCNC(=O)CCCCn2c(=O)c3ccccc3n(Cc3ccccc3)c2=O)cc1OC`, the max response, negative = inhibition was -5.56%. For the compound `O=S(=O)(c1ccccc1)c1nc(-c2ccc(Cl)cc2Cl)oc1N1CCCCC1`, the max response, negative = inhibition is 1.4%. For `Cc1cccn2c(=O)c(C(=O)NC(C)c3ccccc3)cnc12` (configuration not stated), the max response, negative = inhibition was -16%. `Nc1ccc2c(c1)C(O)c1ccc(Cl)cc1-2` (configuration not stated): the max response, negative = inhibition was 1.49%. In the case of `CSc1ccccc1C(=O)NCc1ccccc1`, the max response, negative = inhibition was 10.4%. Still for that read-out and setting: for `COc1ccc(CC(=O)NCC(=O)N/N=C/c2cc(Br)ccc2OC)cc1` the value was 13.7%; for `CCOC(=O)C1C/C(=C\C(C)=O)c2cccc(C(F)(F)F)c2O1` (configuration not stated), -3.65%. As for `Cc1ccc(CNC(=O)CCc2c(C)nc3nc(CNC(=O)OC(C)(C)C)nn3c2C)cc1`, the max response, negative = inhibition is 6.84%. Turning to `O=[N+]([O-])/C=C/c1ccc2c(ccn2Cc2ccccc2)c1`, the Potency was 6.31 µM (active). For `Cc1ccc(F)cc1NC(=O)CCSc1nc(-c2ccco2)cc(C(F)(F)F)n1`, the max response, negative = inhibition is 7.81%.

Take `CCNc1ncc2ncc(=O)n(Cc3cccc(OC)c3)c2n1`: the Potency was 50.1 µM (active). For the compound `Fc1ccc(Nc2nnns2)cc1`, the Potency was 79.4 µM (active).

Regarding `O=C(CCN1CCN(C/C=C/c2ccccc2)CC1)Nc1ccccc1Cl`, the max response, negative = inhibition was -1.78%. Still for that read-out and setting: for `CCOc1ccc(NC(=O)CSc2c3c(nc4ccccc24)CCCC3)cc1` the value was 0.351%; for `Cc1ccc(S(=O)(=O)c2nc(-c3cccs3)oc2N2CCCCC2)cc1`, 28.2%.

As for `COc1ccc(N=C2C=CC(=O)O2)cc1`, the Potency is 79.4 µM (active). As for `O=c1cc(CO)oc(C(Nc2cccc([N+](=O)[O-])c2)c2ccccn2)c1O` (configuration not stated), the Potency is 79.4 µM (active). For `CC1CCN(c2nc3ccc(C(=O)N4CCN(c5ccccc5)CC4)cc3s2)CC1`, the max response, negative = inhibition was 19.1%. The same measure, in the same setting: for `Cc1cc(NC(=O)C2CCC(CNS(=O)(=O)c3ccc(Br)s3)CC2)ccc1Br` (configuration not stated) the value was -18%; for `CCC(=O)N1CCc2cc(Br)cc(S(=O)(=O)CCC(=O)NCc3ccccc3OC)c21`, -6.5%; for `CCCCn1c(=O)c2oc3ccccc3c2n(CC(=O)Nc2ccccc2OC)c1=O`, 4.96%. As for `Nc1ccc2[nH]c(=S)sc2c1`, the Potency is 28.2 µM (active).

In the case of `COc1cc(/C=C2/C(=O)ON=C2C)ccc1OCc1cccc(F)c1`, the Potency was 25.1 µM (active).

As to `COc1ccc2[nH]c3c(c2c1)CCN(C(=O)CCC1CCCC1)C3c1ccc(F)cc1` (configuration not stated), the max response, negative = inhibition was 12.3%. Consider `Cc1ccc(C(NC(=O)N2CCCC2)C(Cl)(Cl)Cl)cc1F` (configuration not stated), for which the max response, negative = inhibition is 6.9%. Same read-out and setting: for `O=c1n(Cc2cccc(C(F)(F)F)c2)c2ccccc2c2nc(-c3ccccc3)nn12` the value was -21.7%. On to `Cc1ccc(N2CC(c3nnc(Cc4ccccc4Cl)o3)CC2=O)cc1` (configuration not stated), for which the max response, negative = inhibition was 0.444%. On the same count and under the same terms, for `Cc1cc(C(=O)COC(=O)CCCN2C(=O)c3ccccc3C2=O)c(C)n1C` the value was 11.4%; for `CCN(CC)c1nc(C#N)nc(OC)n1`, -23.3%.

In the case of `C=CCOC(=O)C(=C)C`, the max response, negative = inhibition is 10.1%. Same read-out and setting: for `COc1ccc(CCN=C2SCC(=O)N2Cc2ccccc2)cc1OC` the value was 3.18%; for `CC1=Nc2cc(C(=O)N3CCC(C)CC3)ccc2Sc2ccc(Cl)cc21`, -2.31%; for `CCOc1cc(C(=O)Nc2nnc3n2CCS3)cc(OCC)c1OCC`, -8%.

Regarding `C[C@@H]1O[C@@H](OC[C@H]2O[C@@H](Oc3c(-c4cccc(O)c4O)oc4cc(O)cc(O)c4c3=O)[C@H](O)[C@@H](O)[C@@H]2O)[C@H](O)[C@H](O)[C@H]1O`, the max response, negative = inhibition is 2.29%.

On to `O=C(Nc1ccccc1)c1nnsc1S(=O)(=O)c1ccc(Cl)cc1`, for which the Potency was 25.1 µM (active). For the compound `COc1ccc(OCc2n[nH]c(=S)n2N)cc1`, the Potency is 35.5 µM (active). Consider `COCCn1c(CCC(=O)Nc2cc(C)ccc2C)nc2cccnc21`, for which the max response, negative = inhibition is 7.95%. Same read-out and setting: for `O=C(/C=C/c1cccc(F)c1)NC1CC1` the value was 0.0804%. Still for that read-out and setting: for `CCOc1ccc(NC(=O)CSc2nnc3c(n2)[nH]c2ccc(S(=O)(=O)N4CCOCC4)cc23)cc1` the value was 3.89%; for `Cc1cccc(C(=O)N2CCc3cc(CNC(=O)Cc4ccc(F)cc4)ccc32)c1`, 6.68%. Regarding `O=C(O)CSc1ccc(S(=O)(=O)N2CCCC2)cn1`, the max response, negative = inhibition is 10.8%.

On to `COc1ccc(C2CC(=O)N(Cc3ccccc3C)c3c2c(C)nn3-c2nc(C)cc(C)n2)c(OC)c1` (configuration not stated), for which the max response, negative = inhibition was 5.38%. Still for that read-out and setting: for `O=C(c1ccc(CSc2ccccc2)cc1)N1CCCCCC1` the value was -7.06%; for `COc1cccc(-c2nnc3n(CCc4ccccc4)c(=O)c4ccccc4n23)c1O`, 17.6%; for `Cc1ccc(OC(=O)CCC(=O)Nc2ccc(Br)cc2)cc1`, 4.03%.

Take `O=C1C=C(c2ccc(Cl)cc2)C(=O)N1Nc1ccccc1`: the Potency was 22.4 µM (active). On to `N#Cc1c(N)sc2c1CCN(C(=O)OCc1ccccc1)C2`, for which the max response, negative = inhibition is -3.82%. For `Cn1cccc1/C=C1\SC(=S)N(NC(=O)c2ccc(Cl)cc2)C1=O`, the max response, negative = inhibition was -22.2%.

In the case of `CC(C)=CCN1CCC2(CCc3ccccc32)CC1`, the max response, negative = inhibition was 10%. Take `O=C(/C=C/Sc1ncn[nH]1)c1ccc(Cl)cc1`: the Potency was 39.8 µM (active). Take `O=C(O)c1ccccc1NC(=O)c1ccccc1-c1ccccc1C(=O)O`: the max response, negative = inhibition was -22.4%.

Regarding `COc1cc2c(cc1OC)[C@@H](Cc1cc(OC)c(OC)c(OC)c1)[N+](C)(CCCOC(=O)CC/C=C/CCC(=O)OCCC[N+]1(C)CCc3cc(OC)c(OC)cc3[C@H]1Cc1cc(OC)c(OC)c(OC)c1)CC2` (some centres not stated), the max response, negative = inhibition is 3.39%. Still for that read-out and setting: for `COCCNC(=O)CSc1c(C)cnc2c1c(=O)n(C)c(=O)n2C` the value was 8.06%. On the same count and under the same terms, for `CCOc1cccc2cc(-c3cn4c(n3)sc3cc(C)ccc34)c(=O)oc12` the value was 10.9%.

`O=C(Nc1ccccc1-c1ccccc1)c1cccs1`: the Potency was 70.8 µM (active). For `CCOC(=O)C1=NO[C@@]2(C=C(Br)C(=O)[C@H]3O[C@H]32)C1`, the Potency is 11.2 µM (active). As to `COc1ccc(C2C(=O)N(C3CCCCC3)CC(=O)N2Cc2ccccc2Cl)cc1OC` (configuration not stated), the max response, negative = inhibition is 5.49%.

As to `O=C(Nc1ccc([N+](=O)[O-])cc1)OCCc1ccccn1`, the max response, negative = inhibition is -15.4%. Take `O=C1/C(=C\c2ccc([N+](=O)[O-])cc2)CS(=O)(=O)C/C1=C/c1ccc([N+](=O)[O-])cc1`: the Potency is 39.8 µM (active). Consider `CCOc1ccc2nc(N3CCCC(C(=O)Nc4cc(C)ccc4C)C3)sc2c1` (configuration not stated), for which the max response, negative = inhibition is 5.91%. On the same count and under the same terms, for `CN1CCN2c3ccccc3Cc3ccccc3[C@@H]2C1` the value was -7.22%; for `COc1cc(Cl)c(C)cc1NC(=O)CCc1nc2cccnc2n1Cc1cccs1`, 3.57%. `Cc1cc(C)cc(C(=O)NC2C(=O)N3C(C(=O)O)=C(CSc4nnc(C)s4)CSC23)c1` (configuration not stated): the Potency was 79.4 µM (active). In the case of `Oc1c(Cl)cc(Cl)c(Cl)c1Cc1c(O)c(Cl)cc(Cl)c1Cl`, the Potency is 44.7 µM (active).

As to `O=C(NC1CC(=O)N(c2ccc(Cl)cc2)C1)C1CCCC1` (configuration not stated), the max response, negative = inhibition is -5.32%. As to `Cc1ccccc1NC(=O)Cn1c(=O)n(CCc2ccccc2)c(=O)c2ccccc21`, the max response, negative = inhibition was -10.9%. As to `Cc1ccc(C)c(NC(=S)NCC(c2cccnc2)N2CCOCC2)c1` (configuration not stated), the max response, negative = inhibition was -7.85%. On the same count and under the same terms, for `CN1C(=O)CN2CCc3ccccc3C2c2cc(Cl)ccc21` (configuration not stated) the value was -10.7%.

For the compound `COc1ccc(C(=O)c2oc3ccc(Br)cc3c2NC(C)=O)cc1`, the max response, negative = inhibition was -3.63%.

As for `CC(C)(C)c1nnc(NC(=O)C2c3ccccc3Oc3ccccc32)s1`, the Potency was 35.5 µM (active). On to `CCOc1ccc(NC(=O)c2c(NCc3cccc(OC)c3OC)sc3c2CCC3)cc1`, for which the max response, negative = inhibition is -0.323%. The same measure, in the same setting: for `COc1ccc(S(=O)(=O)NCc2cccn2Cc2cccc(C)c2)cc1` the value was -9.31%; for `COc1ccc(N(C(=O)c2cccnc2)S(=O)(=O)c2ccc(OC)c(OC)c2)cc1`, 2.95%; for `COc1ccccc1OCCC(=O)OCC(=O)NCc1ccccc1`, -14.2%.

`O=C(O)c1ccccc1CSc1nc2ccccc2s1`: the Potency is 89.1 µM (active).

`Cc1ccccc1CCNC(=O)C1CCN(c2nc3ccccc3nc2C(F)(F)F)CC1`: the max response, negative = inhibition was 5.88%.

Turning to `CCc1nn(CC(=O)N2CCN(c3ccc(Cl)cc3)CC2)c(=O)c2cc3occc3n12`, the max response, negative = inhibition is 22.3%.

As to `COc1ccc(-c2cc(C(=O)NC(Cc3c[nH]c4ccccc34)C(=O)O)c(C)o2)cc1OC` (configuration not stated), the Potency was 44.7 µM (active).

The record behind these values is PubChem BioAssay AID504847 (National Center for Advancing Translational Sciences (NCATS), 2011).
